# FLuc modulator: qHTS profiling assay for firefly luciferase inhibitor/activator using purifed enzyme and Km concentrations of substrates (counterscreen for miR-21 project) | Luciferin 4-monooxygenase (Photinus pyralis), P08659 | purified FLuc, Km substrates, luminescence inhibition | Potency, µM (series often up to 57.5 µM), inactives show at the top dose activity change, negative = inhibition, actives largely listed as inhibitors | hit rate 6.9% among 360,000 | AID 588342, 2011;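 note: plate controls were vehicle for no effect and reference inhibitor for full effect; nearly all actives have a fitted effect of over 55% in size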
# Target sequence (P08659 whole entry, looked up): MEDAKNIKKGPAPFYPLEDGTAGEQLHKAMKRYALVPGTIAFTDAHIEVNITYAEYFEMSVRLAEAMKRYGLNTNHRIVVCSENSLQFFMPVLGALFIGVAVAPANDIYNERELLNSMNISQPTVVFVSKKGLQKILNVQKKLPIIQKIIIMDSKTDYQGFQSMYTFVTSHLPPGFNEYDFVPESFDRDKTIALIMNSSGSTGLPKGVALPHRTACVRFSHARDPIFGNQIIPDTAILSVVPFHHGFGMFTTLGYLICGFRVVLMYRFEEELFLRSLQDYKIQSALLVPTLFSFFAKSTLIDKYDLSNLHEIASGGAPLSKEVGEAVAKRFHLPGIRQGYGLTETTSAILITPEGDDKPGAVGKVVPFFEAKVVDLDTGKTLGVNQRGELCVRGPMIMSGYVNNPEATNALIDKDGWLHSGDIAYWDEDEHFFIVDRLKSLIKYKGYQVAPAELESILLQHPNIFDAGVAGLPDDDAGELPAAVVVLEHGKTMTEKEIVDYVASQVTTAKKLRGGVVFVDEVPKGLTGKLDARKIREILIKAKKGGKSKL
#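 Purified P. pyralis luciferase, 10 nM final, with Km-level 10 uM D-luciferin and 10 uM ATP in 50 mM Tris acetate pH 7.5, 10 mM Mg acetate, 0.01% Tween-20, 0.05% BSA; 6-point qHTS titration about 60 µM downward; luminescence read.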
# Rab9 promoter act: qHTS Assay for Rab9 Promoter Activators; Huh7 Rab9 promoter-luciferase reporter, luminescence, 24 h; Potency, µM (series often up to 9.22 µM), inactives show at the highest dose activation, negative = inhibition, usual class: activators; hit rate 2.8% among 320,000; AID 485297, 2010; note: % of control where 0% means no effect; nearly all actives have a fitted effect of over 60% in size
#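 Steps: seed 1500 Huh7 Rab9-luc cells per well, rest 2 h at 37 °C; add compound in DMSO; incubate 24 h; add luciferase reagent, 10 min ambient; read luminescence.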
# ELG1 DNA repair: qHTS screen for small molecules that inhibit ELG1-dependent DNA repair in human embryonic kidney (HEK293T) cells expressing luciferase-tagged ELG1. HEK293T ELG1-luciferase reporter, luminescence, 16 h; DNA damage induced by 5-fluorouridine. Potency, µM (series often up to 46.1 µM), without a hit: top-dose activity change, negative = inhibition, most hits filed as inhibitors. hit rate 2.3% among 330,000; note: % is set by controls: 0 for no effect and ±100 for the full control effect; nearly all actives have a fitted effect of over 55% in size
#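 Quantitative HTS, concentration-response format. 2,000 cells/well co-treated with 5-fluorouridine and compound, 16 hr in 5% CO2 at 37 °C; ONE-Glo luminescence read after 30 min.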
# SMN2 splice up: qHTS Assay for Enhancers of SMN2 Splice Variant Expression; HEK293 SMN2-luciferase splicing reporter, luminescence, 30-36 h; Potency, µM (series often up to 46.1 µM), without a hit: at the highest dose activity change, positive = activation, usual class: activators; hit rate 2.8% among 210,000; AID 1458, 2008; note: % of control where 0% means no effect; nearly all actives have a fitted effect of over 55% in size
#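 HEK293 cells carry an SMN2 minigene-luciferase reporter in which exon 7 inclusion puts luciferase in frame. Cells were seeded at 2000 cells/well, attached for 10-12 hours, then exposed to compounds for 30-36 hours at 37C before ONE-Glo luminescence.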
# NPC1 prom act: qHTS Assay for NPC1 Promoter Activators | Huh7 NPC1 promoter luciferase reporter, 24 h | Potency, µM (series often up to 9.22 µM), for inactives: top-dose activation, actives largely listed as activators | hit rate 2.4% among 320,000 | AID 485313, 2010; note: % of control where 0% means no effect; nearly all actives have a fitted effect of over 60% in size
#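 Huh7 reporter cells (NPC1 promoter driving luciferase) are dosed with compound for 24 h at 37 °C, 5% CO2; luciferase detection reagent is then added and luminescence measured after 10 min at ambient temperature.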
# ELG1 genotoxic: qHTS screen for small molecules that induce genotoxicity in human embryonic kidney (HEK293T) cells expressing luciferase-tagged ELG1; HEK293T ELG1-luciferase reporter, luminescence, 16 h; Potency, µM (doses to about 46 µM), without a hit: at the top dose activity change, positive = activation, actives largely listed as activators; hit rate 1.3% among 330,000; AID 504466, 2011; note: % of control where 0% means no effect; nearly all actives have a fitted effect of over 60% in size
#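 After overnight (16 hr) compound treatment at 37 °C, ELG1-luciferase HEK293T cells were lysed with ONE-Glo; luminescence quantified 30 min later at room temperature.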
# The depositor's hits bear a star; ? = inconclusive; . = no result given; [ ] = dose if it differs, or a comment. Sampled rows, rich in hits. Any-hit rate of the full collection: about 9.4%. Calls come from the whole dose curve; as a rule, active = well fitted curve in the direction sought with a large enough effect; inconclusive = small, poorly fitted or top-dose-only effect, or another doubt; inactive = no such curve, though single readings can be large; an effect the other way counts as inactive or inconclusive. Potency is the fitted concentration of half-maximal effect.
SMILES,FLuc modulator,Rab9 promoter act,ELG1 DNA repair,SMN2 splice up,NPC1 prom act,ELG1 genotoxic
CSc1ncccc1C(=O)OCc1ccccc1,19µM*,?,?,1%,20%,?
Clc1ccccc1CSc1snnc1-c1ccccc1,21µM*,29%,?,-10%,22%,?
Cc1cc(N2CCOCC2)ccc1/C=C1\NC(=O)N(CC(=O)Nc2ccccc2C)C1=O,?,1%,?,?,12%,20%
Cc1ccnc(N=Cc2nc(-c3ccccc3Br)oc2O)c1,5.4µM*,?,?,58%,22%,12%
O=C(Nc1cc(S(=O)(=O)N2CCOCC2)ccc1O)c1ccc(NS(=O)(=O)c2ccc(Cl)s2)cc1,-1%,0%,23%,2%,0%,2%
COc1cc(-c2nnc(SCc3ccccc3Cl)o2)cc(OC)c1OC,4%,-8%,?,-6%,-7%,?
O=S(=O)(Nc1ccccc1)c1ccc(-c2csnn2)cc1,-2%,1%,?,.,-4%,-5%
CCc1ccc2occ(CC(=O)Nc3nnc(C)s3)c2c1,0%,.,.,-2%,.,.
NS(=O)(=O)c1cc2c(cc1Cl)=NC(CCC(=O)O)=NS=2(=O)O,.,.,.,-8%[9.22 µM],.,.
Cc1cc([N+](=O)[O-])ccc1NC(=O)Nc1ccc(F)cc1F,-2%,-1%,0%,-35%,-3%,-11%
O=C(NS(=O)(=O)Nc1ccccc1)C1=C(N2CCCC2)COC1=O,.,.,29%,.,.,1%
O=C(COC(=O)c1cc([N+](=O)[O-])ccc1N1CCOCC1)Nc1cccc(F)c1,3%,-11%,21µM*,.,-4%,-6%
O=C(CN1C(=O)C2C3C=CC(C3)C2C1=O)Nc1ccc2c(c1)OCCO2 (stereo not drawn),17µM*,3.5µM*,?,21%,?,?
Cc1ccccc1-n1c(SCC(=O)c2ccccc2)nnc1-c1ccc(F)cc1,-9%,.,.,.,.,.
O=C(Cn1c(CSc2ccccc2)nc2ccccc21)Nc1ccccc1,-19%,-2%,5%,1%,-3%,-6%
Cc1noc(NS(=O)(=O)c2ccc(N/C=C/C(=O)c3cccnc3)cc2)c1C,?,-1%,12%,14%,1%,3%
CC(C)c1ccc(OCc2cc(=O)n3c(-c4ccccc4)csc3n2)cc1,0%,.,.,-20%,.,.
COc1ccc(Cl)cc1NC(=O)Nc1ccc(C(=O)N2CCOCC2)cc1,?,0%,-15%,.,-3%,-2%
CCOC(=O)c1ccc(NC(=O)c2ccco2)cc1,11µM*,2.2µM*,?,.,3.5µM*,?
O=C(COC(=O)c1ccccc1SCC(=O)NC1CCS(=O)(=O)C1)NC1CCS(=O)(=O)C1 (stereo not drawn),8%,-8%,-17%,4%,-2%,-5%
COc1cc2c(cc1NC(=O)C(C)Sc1ccc(NC(C)=O)cc1)oc1ccccc12 (stereo not drawn),?,-2%,16µM*,-25%,16%,-8%
O=C(COc1ccc2c(c1)CCC2)NCc1ccccc1,-14%,-4%,8%,21%,-1%,-1%
CCOc1ccc(OCc2cccc(C(=O)Nc3ccc(CN4CCCCC4)cc3)c2)cc1,6µM*,0.45µM*,?,1.8µM*,0.35µM*,1.3µM*
COc1ccc(S(=O)(=O)Nc2ccc(-c3ccc(N4CCCC4)nn3)cc2)cc1C,-3%,2%,0%,.,1%,2%
Cc1ccc2nc3sc(C(=O)NCc4ccco4)c(N)c3cc2c1,0.85µM*,2µM*,?,4.5µM*,?,9.2µM*
SMILES,FLuc modulator,Rab9 promoter act,ELG1 DNA repair,SMN2 splice up,NPC1 prom act,ELG1 genotoxic
Cn1c(=O)n(-c2ccc(F)c(Cl)c2)c(=O)c2sc3ccccc3c21,-2%,.,.,-8%,.,.
O=C(NC1CC(=O)N(c2cccc(F)c2)C1)c1cc2ccccc2o1 (stereo not drawn),4%,.,.,.,.,.
COCc1cc(O)c(O)c(O)c1-c1c(COC)cc(O)c(O)c1O,.,.,.,-9%,.,.
N/C(=N\OC(=O)c1ccccc1Cl)c1ccc(Cl)cc1,1.3µM*,?,?,16µM*,20%,2.6µM*
Cc1ccc(NC(=O)c2c(O)c3ccccc3n(C)c2=O)nc1,?,12%,?,?,3.5µM*,15%
OCCNCc1ccc(OCc2ccc(Cl)cc2Cl)cc1,15µM*,18%,?,-9%,12%,?
CC1CCc2nc(NC(=O)Cc3cccs3)sc2C1 (stereo not drawn),9.5µM*,2.2µM*,?,14µM*,3.2µM*,9.2µM*
CSc1nc2ccc(NC(=O)C3=NN(c4ccccc4)C(=O)CC3)cc2s1,19µM*,0%,13%,?,6%,0%
CNC(=O)C1CCC(Cn2c(=O)c3sccc3n(Cc3ccc(F)cc3)c2=O)CC1 (stereo not drawn),3%,.,.,.,.,.
CSC1=N/C(=C\c2cccnc2)C(=O)N1c1ccccc1,12µM*,-3%,?,11%,1%,15%
Cn1c(=O)c(C(=O)Nc2ncccc2O)c(O)c2ccccc21,?,?,?,24%,3.2µM*,?
O=C(CC1CS(=O)(=O)CC1CC(=O)Nc1ccc2c(c1)OCCO2)Nc1ccc2c(c1)OCCO2 (stereo not drawn),17µM*,7%,?,.,12%,?
COc1cc(-c2nc(Cc3ccccc3Cl)no2)cc(OC)c1OC,0%,0%,?,-22%,2%,-2%
COC(=O)c1ccccc1NC(=O)c1cc(-c2cccs2)on1,-7%,2.2µM*,?,7%,24%,12%
C/C(=N/NC(=O)c1ccncc1)c1ccc(NC(=O)c2ccccc2)cc1,21µM*,0%,?,.,-4%,2%
CCCCCC#CC[C@@H](O)/C=C/C=C/C=C\[C@@H](O)CCCC(=O)O,.,.,.,12%,.,.
COc1ccc(CC(=O)Nc2sc3c(c2C(=O)Nc2c(C)cccc2C)CCCCC3)cc1,3%,.,.,-4%,.,.
COc1ccc(N(C)S(=O)(=O)c2cccc(C(=O)N3CCN(Cc4ccc5c(c4)OCO5)CC3)c2)cc1,-1%,2%,-21%,.,2%,-10%
CCCC(=O)Nc1nnc2n1CCS2,-1%,.,.,.,.,.
Cc1ccc2[nH]cc(CCNC(=O)c3ccc4c(c3)OCO4)c2c1,?,-3%,-2%,.,11%,-6%
COc1ccc(-c2noc(CNC(=O)COc3cccc(C)c3C)n2)cc1,2%,.,.,-2%,.,.
CCCCC/C=C\C\C=C/C=C/C=C/[C@@H](O)[C@@H](O)CCCC(=O)O,.,.,.,-1%,.,.
COc1ccc(NC(=O)c2csc(Cc3ccc(Cl)cc3)n2)cc1,24µM*,-12%,?,-23%,1%,-1%
Cc1ccc(NC(=O)c2ccc3nc[nH]c3c2)nc1,2%,1%,11%,.,3%,10%
O=C(O)CNc1ccccc1C(=O)O,-1%,0%,21µM*,.,-2%,0%
COc1ccc(/C=N/Nc2ccc(C(=O)O)cc2)cc1Br,0.67µM*,?,?,-80%,?,?

# Screens (PubChem)
